The supplement of paper PMC11732987, “Enantioselective OTUD7B fragment discovery through chemoproteomics screening and high-throughput optimisation” (Communications Chemistry, 2025)

Legend:
Experiment in all cases: log2 ratio of Biotin-Ahx-Ub-VS probe labelling (fragment/DMSO); higher = less target engagement (more negative = stronger competition), active = hit call of the paper (q ≤ 0.05, log2 ratio ≤ -1)
Details in all cases: compound concentration: 200 uM; treatment time: 3 h
ALG13 = biological target: T1, ALG13 (UniProt Q9NP73)
T1 sequence (whole entry): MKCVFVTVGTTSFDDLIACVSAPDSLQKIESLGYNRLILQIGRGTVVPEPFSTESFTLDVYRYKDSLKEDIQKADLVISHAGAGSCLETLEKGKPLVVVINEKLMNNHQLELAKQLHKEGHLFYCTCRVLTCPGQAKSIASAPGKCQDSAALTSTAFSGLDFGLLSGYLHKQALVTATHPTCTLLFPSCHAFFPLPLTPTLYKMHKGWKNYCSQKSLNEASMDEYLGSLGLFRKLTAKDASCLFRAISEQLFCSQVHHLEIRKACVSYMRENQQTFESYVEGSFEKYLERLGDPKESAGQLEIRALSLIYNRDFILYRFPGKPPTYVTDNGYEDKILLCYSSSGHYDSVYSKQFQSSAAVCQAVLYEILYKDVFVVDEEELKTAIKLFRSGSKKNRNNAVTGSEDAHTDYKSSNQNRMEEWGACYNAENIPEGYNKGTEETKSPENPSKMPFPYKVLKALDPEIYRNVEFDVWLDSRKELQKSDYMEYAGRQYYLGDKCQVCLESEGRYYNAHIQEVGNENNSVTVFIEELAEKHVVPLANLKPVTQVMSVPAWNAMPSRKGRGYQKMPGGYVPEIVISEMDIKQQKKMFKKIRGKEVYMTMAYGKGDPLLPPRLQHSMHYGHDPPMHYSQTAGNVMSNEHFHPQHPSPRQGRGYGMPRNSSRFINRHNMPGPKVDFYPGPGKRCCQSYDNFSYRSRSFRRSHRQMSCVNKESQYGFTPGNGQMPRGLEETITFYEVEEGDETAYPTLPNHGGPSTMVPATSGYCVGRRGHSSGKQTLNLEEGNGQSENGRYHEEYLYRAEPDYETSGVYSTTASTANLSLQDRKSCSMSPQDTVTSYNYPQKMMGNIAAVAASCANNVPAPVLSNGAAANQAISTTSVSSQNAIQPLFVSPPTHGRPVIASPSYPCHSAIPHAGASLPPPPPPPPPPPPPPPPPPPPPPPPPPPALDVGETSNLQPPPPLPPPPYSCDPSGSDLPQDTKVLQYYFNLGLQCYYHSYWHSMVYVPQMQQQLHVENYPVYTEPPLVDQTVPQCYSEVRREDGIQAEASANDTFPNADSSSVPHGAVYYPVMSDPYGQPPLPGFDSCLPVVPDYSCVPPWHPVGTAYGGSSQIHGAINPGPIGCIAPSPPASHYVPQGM
How it was run: (§1)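 HEK293T lysate (495 µg per sample, in Tris/CHAPS/IGEPAL buffer with protease inhibitors) was treated in triplicate with fragment at 200 µM or with DMSO for 3 h. It was then treated with Biotin-Ahx-Ub-VS (0.5 µM final) for 1 h. Labelled DUBs were NeutrAvidin-enriched, digested with LysC and trypsin, and run by diaPASEF LC-MS/MS. Spectronaut label-free quantities were global-median-normalised. Values are average log2 ratios fragment/DMSO by unpaired t-test, using proteins with ≥2 unique peptides.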

ATXN3 = ATXN3 (UniProt P54252)
How it was run: as §1

BAP1 = biological target: T2, BAP1 (UniProt Q92560)
T2 sequence (whole entry): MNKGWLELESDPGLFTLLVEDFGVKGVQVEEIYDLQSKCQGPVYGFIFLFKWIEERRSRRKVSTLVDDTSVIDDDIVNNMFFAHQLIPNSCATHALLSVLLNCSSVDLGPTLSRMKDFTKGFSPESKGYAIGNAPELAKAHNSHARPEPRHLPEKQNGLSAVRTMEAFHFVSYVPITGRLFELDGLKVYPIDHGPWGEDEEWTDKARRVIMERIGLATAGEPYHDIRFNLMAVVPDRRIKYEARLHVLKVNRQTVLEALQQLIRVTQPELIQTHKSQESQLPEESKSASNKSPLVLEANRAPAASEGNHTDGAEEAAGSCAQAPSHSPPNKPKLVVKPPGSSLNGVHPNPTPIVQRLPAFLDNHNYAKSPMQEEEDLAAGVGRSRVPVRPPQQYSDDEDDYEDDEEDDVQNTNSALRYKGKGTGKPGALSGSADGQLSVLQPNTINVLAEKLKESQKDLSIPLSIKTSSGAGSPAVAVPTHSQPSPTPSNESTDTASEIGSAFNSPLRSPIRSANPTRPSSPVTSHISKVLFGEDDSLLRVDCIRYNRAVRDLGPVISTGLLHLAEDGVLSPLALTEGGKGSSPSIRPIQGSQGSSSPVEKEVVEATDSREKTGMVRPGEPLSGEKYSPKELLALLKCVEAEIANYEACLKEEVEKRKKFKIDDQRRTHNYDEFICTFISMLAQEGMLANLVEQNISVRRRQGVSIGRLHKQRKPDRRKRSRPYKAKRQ
How it was run: as §1

EIF3F = EIF3F (UniProt O00303)
How it was run: as §1

EIF3H = EIF3H (UniProt O15372)
How it was run: as §1

FAM105A = biological target: T3, FAM105A (UniProt Q9NUU6)
T3 sequence (whole entry): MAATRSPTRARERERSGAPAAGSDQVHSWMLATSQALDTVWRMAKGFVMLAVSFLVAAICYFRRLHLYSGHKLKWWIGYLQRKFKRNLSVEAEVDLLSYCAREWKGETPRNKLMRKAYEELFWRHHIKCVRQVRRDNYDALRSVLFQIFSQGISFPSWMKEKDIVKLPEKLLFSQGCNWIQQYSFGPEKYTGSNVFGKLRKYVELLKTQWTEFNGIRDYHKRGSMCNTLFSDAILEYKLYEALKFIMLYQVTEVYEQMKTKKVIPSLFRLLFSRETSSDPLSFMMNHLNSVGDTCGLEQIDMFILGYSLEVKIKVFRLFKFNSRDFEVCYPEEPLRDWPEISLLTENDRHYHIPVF
How it was run: as §1

OTUB1 = OTUB1 (UniProt Q96FW1)
How it was run: as §1

OTUD4 = biological target: T4, OTUD4 (UniProt Q01804)
T4 sequence (whole entry): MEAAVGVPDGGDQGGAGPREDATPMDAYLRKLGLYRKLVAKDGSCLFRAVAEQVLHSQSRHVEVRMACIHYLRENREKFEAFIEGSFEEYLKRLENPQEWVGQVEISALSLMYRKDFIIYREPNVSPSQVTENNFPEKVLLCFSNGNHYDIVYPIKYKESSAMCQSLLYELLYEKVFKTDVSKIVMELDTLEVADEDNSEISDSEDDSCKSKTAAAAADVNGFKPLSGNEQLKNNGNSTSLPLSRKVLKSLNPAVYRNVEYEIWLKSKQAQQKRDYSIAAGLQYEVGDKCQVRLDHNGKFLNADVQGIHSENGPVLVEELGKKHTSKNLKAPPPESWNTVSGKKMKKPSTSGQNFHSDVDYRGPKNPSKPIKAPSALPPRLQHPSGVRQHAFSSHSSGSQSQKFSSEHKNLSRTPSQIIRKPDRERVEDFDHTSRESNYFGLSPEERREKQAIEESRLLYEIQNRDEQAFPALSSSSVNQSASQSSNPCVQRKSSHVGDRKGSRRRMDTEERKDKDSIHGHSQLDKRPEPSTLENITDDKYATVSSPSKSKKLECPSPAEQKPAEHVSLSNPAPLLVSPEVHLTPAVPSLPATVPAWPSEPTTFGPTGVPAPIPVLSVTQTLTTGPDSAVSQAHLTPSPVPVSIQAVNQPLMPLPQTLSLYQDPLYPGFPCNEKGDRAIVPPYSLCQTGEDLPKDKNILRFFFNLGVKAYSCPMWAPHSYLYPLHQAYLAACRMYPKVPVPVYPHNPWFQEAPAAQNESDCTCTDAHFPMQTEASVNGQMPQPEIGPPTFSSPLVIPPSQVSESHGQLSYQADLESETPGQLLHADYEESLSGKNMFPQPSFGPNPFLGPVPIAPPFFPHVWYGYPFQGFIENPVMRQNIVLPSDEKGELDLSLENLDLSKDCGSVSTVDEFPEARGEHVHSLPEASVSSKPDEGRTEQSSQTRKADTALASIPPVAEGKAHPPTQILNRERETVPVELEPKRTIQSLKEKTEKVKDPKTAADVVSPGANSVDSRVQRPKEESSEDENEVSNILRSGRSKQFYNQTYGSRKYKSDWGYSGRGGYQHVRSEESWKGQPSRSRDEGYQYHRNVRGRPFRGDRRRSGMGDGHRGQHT
How it was run: as §1

OTUD5 = biological target: T5, OTUD5 (UniProt Q96G74)
T5 sequence (whole entry): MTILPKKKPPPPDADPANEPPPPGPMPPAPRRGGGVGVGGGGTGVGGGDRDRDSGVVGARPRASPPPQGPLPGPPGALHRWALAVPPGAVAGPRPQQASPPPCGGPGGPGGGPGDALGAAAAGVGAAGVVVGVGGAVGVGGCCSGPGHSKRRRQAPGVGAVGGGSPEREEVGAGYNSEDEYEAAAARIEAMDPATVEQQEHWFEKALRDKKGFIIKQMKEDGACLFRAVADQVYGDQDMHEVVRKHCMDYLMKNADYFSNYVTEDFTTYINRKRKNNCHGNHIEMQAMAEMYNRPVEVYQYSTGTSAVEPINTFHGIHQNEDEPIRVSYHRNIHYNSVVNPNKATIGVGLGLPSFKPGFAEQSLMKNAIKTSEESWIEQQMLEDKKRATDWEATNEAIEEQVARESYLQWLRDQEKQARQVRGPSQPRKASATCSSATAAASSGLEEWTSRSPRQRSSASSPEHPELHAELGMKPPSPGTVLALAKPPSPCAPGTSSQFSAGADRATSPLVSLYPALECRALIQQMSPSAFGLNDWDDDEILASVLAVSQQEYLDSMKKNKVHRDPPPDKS
How it was run: as §1

Measured: log2 ratio of Biotin-Ahx-Ub-VS probe labelling

Chain of ATXN3 (P54252 whole entry): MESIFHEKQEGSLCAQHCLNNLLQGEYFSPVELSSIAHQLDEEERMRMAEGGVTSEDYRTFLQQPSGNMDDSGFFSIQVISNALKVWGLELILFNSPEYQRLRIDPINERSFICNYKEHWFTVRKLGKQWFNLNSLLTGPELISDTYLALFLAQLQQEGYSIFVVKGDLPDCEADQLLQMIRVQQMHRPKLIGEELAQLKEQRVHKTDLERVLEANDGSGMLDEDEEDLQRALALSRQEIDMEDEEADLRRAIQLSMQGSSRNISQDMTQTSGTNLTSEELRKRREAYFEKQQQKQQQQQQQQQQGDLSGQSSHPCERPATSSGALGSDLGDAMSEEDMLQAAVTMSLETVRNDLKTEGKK
Chain of OTUB1 (Q96FW1 whole entry): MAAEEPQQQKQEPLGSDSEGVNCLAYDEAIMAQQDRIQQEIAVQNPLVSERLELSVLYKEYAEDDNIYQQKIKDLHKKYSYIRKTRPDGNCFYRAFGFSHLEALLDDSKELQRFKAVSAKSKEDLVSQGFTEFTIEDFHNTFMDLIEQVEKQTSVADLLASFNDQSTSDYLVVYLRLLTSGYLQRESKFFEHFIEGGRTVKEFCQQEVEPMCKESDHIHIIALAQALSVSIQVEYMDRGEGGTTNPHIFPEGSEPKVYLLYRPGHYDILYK
Chain of EIF3H (O15372 whole entry): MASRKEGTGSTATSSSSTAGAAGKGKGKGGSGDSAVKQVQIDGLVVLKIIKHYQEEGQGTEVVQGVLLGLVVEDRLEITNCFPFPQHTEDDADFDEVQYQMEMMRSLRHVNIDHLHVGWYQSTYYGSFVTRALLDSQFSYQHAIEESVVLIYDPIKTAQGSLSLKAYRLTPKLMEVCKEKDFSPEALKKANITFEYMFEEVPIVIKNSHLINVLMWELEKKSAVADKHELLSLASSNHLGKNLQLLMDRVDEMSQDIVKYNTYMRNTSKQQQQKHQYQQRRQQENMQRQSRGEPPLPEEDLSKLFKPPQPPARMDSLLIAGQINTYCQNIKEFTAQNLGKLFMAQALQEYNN
Chain of EIF3F (O00303 whole entry): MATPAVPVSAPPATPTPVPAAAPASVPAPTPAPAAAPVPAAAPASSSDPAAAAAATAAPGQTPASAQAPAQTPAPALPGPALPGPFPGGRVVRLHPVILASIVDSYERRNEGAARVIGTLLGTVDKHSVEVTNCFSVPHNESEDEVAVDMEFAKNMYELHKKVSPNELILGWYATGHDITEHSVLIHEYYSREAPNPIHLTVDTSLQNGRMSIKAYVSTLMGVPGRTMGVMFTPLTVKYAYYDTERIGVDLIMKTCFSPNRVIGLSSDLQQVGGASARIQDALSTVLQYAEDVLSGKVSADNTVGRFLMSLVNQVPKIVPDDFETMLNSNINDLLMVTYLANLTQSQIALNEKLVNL

Cc1ccc(CN(C)C(=O)CCl)o1
inactive: ALG13 0.042 | ATXN3 -0.103 | BAP1 -0.4 | EIF3F -0.0182 | EIF3H -0.047 | FAM105A 0.277 | OTUB1 0.103 | OTUD4 0.05 | OTUD5 -0.308

CC(=O)C1CCCCN1C(=O)CCl (stereo unspecified)
inactive: ALG13 0.0431 | ATXN3 0.025 | BAP1 -0.0781 | EIF3F -0.0667 | EIF3H 0.304 | FAM105A 0.264 | OTUB1 0.0807 | OTUD4 0.0774 | OTUD5 -0.219

Cc1cccc(NC(=O)CCl)c1C
active: BAP1 -3.21
inactive: ALG13 0.138 | ATXN3 -0.243 | EIF3F -0.272 | EIF3H 0.00998 | FAM105A 0.19 | OTUB1 0.0184 | OTUD4 -0.0599 | OTUD5 -0.394

Cc1ccc(CN(CCO)C(=O)CCl)cc1
active: BAP1 -1.12
inactive: ALG13 0.163 | ATXN3 -0.225 | EIF3F 0.0155 | EIF3H 0.0625 | FAM105A 0.0195 | OTUB1 -0.0318 | OTUD4 -0.355 | OTUD5 -0.372

COc1ccc(-c2csc(NC(=O)CCl)n2)cc1
inactive: ALG13 -0.0925 | ATXN3 -0.907 | EIF3F -0.0557 | EIF3H 0.443 | FAM105A -0.207 | OTUB1 -0.0658 | OTUD4 -0.702 | OTUD5 -0.997
active: BAP1 -2.94

O=C(CCl)NC1CCN(C(=O)C2CCCCC2)CC1
inactive: ALG13 -0.358 | ATXN3 -0.103 | EIF3F -0.569 | EIF3H 0.155 | FAM105A -0.0528 | OTUB1 -0.0801 | OTUD4 0.0192 | OTUD5 -0.0926
active: BAP1 -1.71

O=C(CCl)N[C@H]1CC[C@@H](CO)CC1
active: BAP1 -1.34
inactive: ALG13 0.27 | ATXN3 -0.868 | EIF3F -0.486 | EIF3H 0.0529 | FAM105A -0.00946 | OTUB1 -0.626 | OTUD4 -0.852 | OTUD5 -0.686

Cl.O=C(CCl)N1CCn2ncc(O)c2C1
active: ATXN3 -1.69 | BAP1 -2.39
inactive: ALG13 0.326 | EIF3F -0.296 | EIF3H 0.21 | FAM105A -0.377 | OTUB1 -0.64 | OTUD4 -0.808 | OTUD5 -0.908

COc1ccc(C2CCCN2C(=O)CCl)c(OC)c1 (stereo unspecified)
active: BAP1 -3.55
inactive: ALG13 -0.266 | ATXN3 -0.54 | EIF3F -0.23 | EIF3H -0.25 | FAM105A 0.0093 | OTUB1 0.0641 | OTUD4 0.0731 | OTUD5 -0.185

CCC(NC(=O)CCl)c1ccc(Cl)cc1 (stereo unspecified)
inactive: ALG13 0.101 | ATXN3 -0.139 | EIF3F -0.0176 | EIF3H -0.0528 | FAM105A 0.315 | OTUB1 -0.267 | OTUD4 -0.628 | OTUD5 -0.123
active: BAP1 -2.81

Cc1cccc(C)c1NC(=O)CCl
inactive: ALG13 0.022 | ATXN3 -0.224 | EIF3F -0.276 | EIF3H 0.122 | FAM105A 0.266 | OTUB1 -0.261 | OTUD4 -0.228 | OTUD5 -0.42
active: BAP1 -3.62

O=C(CCl)N1CCc2ccccc2C(O)C1 (stereo unspecified)
active: OTUD5 -1.31
inactive: ALG13 0.0799 | ATXN3 -0.585 | BAP1 -0.705 | EIF3F -0.125 | EIF3H -0.359 | FAM105A -0.413 | OTUB1 0.0821 | OTUD4 -0.69

O=C(CCl)NCCc1ccc(F)cc1
active: BAP1 -1.07
inactive: ALG13 -0.037 | ATXN3 -0.166 | EIF3F 0.0338 | EIF3H 0.194 | FAM105A -0.364 | OTUB1 -0.291 | OTUD4 -0.143 | OTUD5 -0.544

Cl.Cn1ncc2c1CCCC2NC(=O)CCl (stereo unspecified)
inactive: ALG13 0.35 | ATXN3 -0.16 | BAP1 -0.894 | EIF3F -0.378 | EIF3H 0.457 | FAM105A 0.0219 | OTUB1 -0.186 | OTUD5 -0.0276
active: OTUD4 -1.75
